LDHA block: inhibitors of human lactate dehydrogenase A; P00338; purified LDHA, NADH/diaphorase-resazurin fluorescence; active compounds read low; activity change, % (values are at about 110 or 230 µM); hit rate 0.15% among 480,000; in the data active means activity change below about -30%; inconclusive means mostly about -25% to -30%;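 further: plate controls were DMSO wells for no effect and wells without enzyme for full effect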
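Human LDH5 at 2 nM final in Tris HCl pH 7.4 with 0.06 mM NADH and 0.2 mM pyruvate, reacted 5 minutes at room temperature. Remaining NADH coupled via diaphorase/resazurin; resorufin fluorescence read at 0 and 20 minutes, normalized to enzyme-free and DMSO wells.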
IL1B secr inh: inflammasome signaling inhibition, IL-1 beta readout; THP-1 LPS/ATP IL-1B secretion, AlphaLISA, 16 h; active compounds read low; activity change, % at 57.5 µM; hit rate 4.7% among 360,000; AID 743279; in the data active means activity change below about -50%; inconclusive means mostly about -30% to -49%
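THP-1 cells pretreated 1 hr with compounds (up to 57.5 uM final), then stimulated with LPS (250 ng/mL final) plus ATP (1.25 mM final); secreted IL-1B measured by AlphaLISA after 16 hr, decreased signal indicating inhibition.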
RORg inh: inhibitors of mouse ROR gamma transcriptional activity | P51450 | Drosophila S2 Gal4-RORgamma UAS-luciferase reporter, 20 h | Potency, µM (titrated, usually from 53.6 µM), for the others: at the highest dose activity change, negative = inhibition, actives largely listed as inhibitors | hit rate 5.4% among 310,000 | AID 2551; further: potency means the concentration at half of the fitted maximal effect; nearly all actives have a fitted effect of over 60% in size
Target sequence (P51450 whole entry, looked up, the tested form may be a part): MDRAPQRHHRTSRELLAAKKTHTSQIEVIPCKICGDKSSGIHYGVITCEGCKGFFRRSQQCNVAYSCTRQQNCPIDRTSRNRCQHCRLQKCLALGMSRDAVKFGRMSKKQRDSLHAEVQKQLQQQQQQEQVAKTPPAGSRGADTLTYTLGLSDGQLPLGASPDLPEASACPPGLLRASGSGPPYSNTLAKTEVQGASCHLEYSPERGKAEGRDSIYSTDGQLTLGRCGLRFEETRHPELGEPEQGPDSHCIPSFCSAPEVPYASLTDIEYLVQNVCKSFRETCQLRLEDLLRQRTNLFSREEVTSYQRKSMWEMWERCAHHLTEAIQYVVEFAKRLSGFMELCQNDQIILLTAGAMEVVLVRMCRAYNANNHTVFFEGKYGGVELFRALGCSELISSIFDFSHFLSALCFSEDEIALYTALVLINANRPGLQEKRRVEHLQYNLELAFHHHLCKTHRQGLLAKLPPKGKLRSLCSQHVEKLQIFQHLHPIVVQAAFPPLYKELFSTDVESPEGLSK
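Luminescence from a UAS-regulated Photinus luciferase reporter in stably transfected Drosophila Schneider cells is measured; decreased signal marks ROR gamma inhibition. Fusion expression is induced by 700 uM copper sulfate for 20 hr.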
VP16 counter: Gal4-VP16 reporter inhibition counter-screen. Drosophila S2 Gal4-VP16 UAS-luciferase, luminescence, 20 h. Potency, µM (doses to about 53.6 µM), for inactives: top-dose activity, negative = inhibition, actives largely listed as inhibitors. hit rate 3.5% among 310,000;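 further: Gal4-VP16 expression switched on by copper sulfate through the metallothionein promoter; potency means the concentration at half of the fitted maximal effect; nearly all actives have a fitted effect of over 50% in size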
DT40 TDP1 no CPT: qHTS for Inhibitors of human tyrosyl-DNA phosphodiesterase 1 (TDP1): qHTS in cells in absence of CPT | Potency, µM (doses to about 46.2 µM), for inactives: top-dose activity change, negative = growth inhibition, actives largely listed as inhibitors | DT40 Tdp1-/- hTDP1 cells, no CPT, ATP luminescence, 48 h | hit rate 15% among 420,000; further: potency means the concentration at half of the fitted maximal effect; nearly all actives have a fitted effect of over 55% in size
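Chicken DT40 Tdp1-/- cells complemented with human TDP1, screened without camptothecin (DMSO vehicle only), 400 cells/well. Compounds pin-transferred, cells incubated at 37 °C for at least 48 hr. Growth read as ATP-dependent luminescence (CellTiter-Glo, 30 min at RT).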
TDP1 cell CPT: DT40-hTDP1 cell growth loss with CPT; Potency, µM (highest dose often 46.2 µM), for inactives: top-dose activity change, negative = growth inhibition, usual class: inhibitors; chicken DT40 Tdp1-/-;hTDP1 cells + 20 nM CPT, ATP luminescence, 48 h; hit rate 12% among 420,000; further: potency means the concentration at half of the fitted maximal effect; nearly all actives have a fitted effect of over 55% in size
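Cell growth measured by CellTiter-Glo luminescence after a minimum 48 h, 37 C compound exposure with 20 nM CPT in Tdp1-knockout DT40 cells stably expressing hTDP1, seeded 400/well; qHTS titration format.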
* marks the source's active call; other numbers are inactive results; ? = inconclusive; · = no result given. Rows were chosen to be rich in hits. Some 18% of all compounds tested hit in one or more screens of this group. Unless noted, the call rests on the fitted dose curve; in most records, active means well fitted curve in the direction sought with a large enough effect; inconclusive means small, poorly fitted or top-dose-only effect, or another doubt; inactive means no such curve, though single readings can be large; an effect the other way counts as inactive or inconclusive. Unless noted, on the % scale 0 is the no-effect control and ±100 the full control effect.

SMILES	LDHA block	IL1B secr inh	RORg inh	VP16 counter	DT40 TDP1 no CPT	TDP1 cell CPT
O=c1c2ccccc2nc(/C=C/c2ccc([N+](=O)[O-])cc2)n1CCCO	1	·	5%	5%	21µM*	?
COc1ccc(C(C)=O)c(OC(=O)c2cc(F)c(F)cc2Cl)c1	4	·	·	·	·	·
COC(=O)NCCc1ccccc1OC	-10	·	·	·	·	·
CC(C)c1ccc(NC(=O)CN2C(=O)NC3(CCCCCCC3)C2=O)cc1	-2	-5	·	·	21µM*	21µM*
CC(Sc1nncn1C)C(=O)Nc1ccc(Cl)cn1 (stereo unspecified)	0	18	6%	-8%	2%	-3%
O=C(COc1ccc(F)cc1)Nc1ccc2nc(SCC(=O)N3CCOCC3)sc2c1	-7	·	·	·	12µM*	10µM*
c1ccc(-c2cc(-c3nn4c(-c5ccco5)nnc4s3)c3ccccc3n2)cc1	0	19	?	?	4.5µM*	7.1µM*
O=C(O)c1ccc(/C=N/NC(=S)NCCN2CCOCC2)cc1	-6	16	-45%	4%	-19%	5%
CCOc1ccc(CC(=O)NCCc2csc(-c3ccc(Cl)cc3)n2)cc1	-9	·	·	·	16µM*	?
CC(C)C[C@H](NC(=O)c1[nH]cnc1C(=O)N[C@@H](Cc1ccccc1)C(=O)OC(C)(C)C)C(=O)OCc1ccccc1	0	-6	7.9µM*	?	23µM*	?
COCCCNc1ccn2nc(-c3cccc(OCc4ccccc4)c3)cc2n1	-2	23	·	·	7.3µM*	?
Cc1ccc(S(=O)(=O)c2cn(CC(=O)Nc3ccc(C)c(F)c3)c3nc(C)ccc3c2=O)c(C)c1	7	·	·	·	·	·
O=C(O)CCn1c(CO)nc2ccccc21	-1	13	9%	6%	-24%	?
NC(=S)N/N=C/C=C/c1ccccc1	-7	-23	2µM*	?	5.8µM*	5.8µM*
COc1ccc(OCC(=O)n2nc(C)c(S(=O)(=O)N3CCc4ccccc4C3)c2C)cc1	13	·	·	·	·	·
C=CCn1c(=O)c(C(=O)NCc2ccc(Cl)cc2)c(O)c2ccccc21	0	49	?	?	23µM*	?
O=c1c2c(-c3ccccc3)n3ncnc3nc2ccn1CCc1cccs1	-18	·	·	·	·	·
Cc1cccc(CNC(=O)c2ccc(NC(=O)N3CC(C)Sc4ccccc43)cc2)c1 (stereo unspecified)	3	·	·	·	16µM*	21µM*
CC1CCN(S(=O)(=O)c2ccc3c(ccc(=O)n3CC(=O)NCc3ccccc3Cl)c2)CC1	-1	·	·	·	?	18µM*
CNS(=O)(=O)c1cccc(C(=O)OCc2cc(=O)oc3cc(C)ccc23)c1	5	·	·	·	·	·
CC1CCN(c2nc3ccc(C(=O)NCc4ccccc4Cl)cc3s2)CC1	0	·	·	·	21µM*	?
CCCCCCCCn1c(N2CCN(c3cccc(Cl)c3)CC2)nc2c1c(=O)[nH]c(=O)n2C	-10	-7	-2%	2%	?	?
CCNC(=O)Cn1c(CO)cnc1SCc1ccccc1Cl	1	·	·	·	·	·
Cc1cc(C)c(C)c(S(=O)(=O)N2CCN(c3ncnc4ccccc34)CC2)c1C	0	9	·	·	8.2µM*	10µM*
N=C1S/C(=C\c2ccc(-c3cccc(Cl)c3)o2)C(=O)N1c1nccs1	-5	-14	0.14µM*	-83%	2.6µM*	3.3µM*
SMILES	LDHA block	IL1B secr inh	RORg inh	VP16 counter	DT40 TDP1 no CPT	TDP1 cell CPT
Cc1cc(C)c(/C([O-])=C(/C(=S)Nc2ccc(SC(F)F)cc2)[n+]2ccccc2)cc1C	5	5	11µM*	-11%	-77%	?
Nc1nc2c(s1)C(c1cc(Cl)ccc1F)CC(=O)N2 (stereo unspecified)	77	·	·	·	·	·
CCc1cccc(NC(=O)Cn2c(=O)c3c(ncn3C3CCCC3)n(Cc3ccccc3)c2=O)c1	10	·	·	·	·	·
CN(CC(=O)Nc1ccc(N2CCOCC2)cc1)C(=O)CCc1ccccc1Cl	2	9	·	·	-29%	?
N#Cc1nc(-c2ccccc2Cl)oc1NCc1ccccc1Cl	-4	·	·	·	·	·
Cc1ccc(C)c(NC(=O)Cn2cc(C(=O)c3cccs3)c3ccccc32)c1	-4	·	·	·	21µM*	18µM*
Cc1ccc([N+](=O)[O-])cc1N(CC(=O)Nc1ccc(S(=O)(=O)Nc2cccc(C(F)(F)F)c2)cc1)S(C)(=O)=O	-2	-84*	-35%	?	18µM*	?
